The supplement of paper PMC11732987, “Enantioselective OTUD7B fragment discovery through chemoproteomics screening and high-throughput optimisation” (Communications Chemistry, 2025)

How the values were obtained:
Test in all cases: log2 ratio of Biotin-Ahx-Ub-VS probe labelling (fragment/DMSO); higher = less target engagement (more negative = stronger competition), active = hit call of the paper (q ≤ 0.05, log2 ratio ≤ -1)
Details in all cases: compound concentration: 200 uM; treatment time: 3 h
[1] = biological target: T1, OTUD6B (UniProt Q8N6M0)
T1 sequence (whole entry): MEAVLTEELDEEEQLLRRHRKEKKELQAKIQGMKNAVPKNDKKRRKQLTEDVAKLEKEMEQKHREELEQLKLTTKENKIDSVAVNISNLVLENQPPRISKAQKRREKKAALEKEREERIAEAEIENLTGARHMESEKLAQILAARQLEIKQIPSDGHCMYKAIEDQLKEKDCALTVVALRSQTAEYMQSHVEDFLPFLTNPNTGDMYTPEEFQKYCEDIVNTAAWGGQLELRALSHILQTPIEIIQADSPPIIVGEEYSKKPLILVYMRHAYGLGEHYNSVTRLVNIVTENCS
In short: (§1)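 The table lists average log2 ratios of fragment over vehicle, from an unpaired t-test on global-median-normalised Spectronaut label-free quantities. Proteins with ≥2 unique peptides were used. Samples were HEK293T lysate (495 µg) treated in triplicate with fragment at 200 µM or vehicle for 3 h, then with Biotin-Ahx-Ub-VS (0.5 µM final) for 1 h, with labelled DUBs NeutrAvidin-enriched and run by diaPASEF LC-MS/MS.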

[2] = biological target: T2, OTUD7B (UniProt Q6GQQ9)
T2 sequence (whole entry): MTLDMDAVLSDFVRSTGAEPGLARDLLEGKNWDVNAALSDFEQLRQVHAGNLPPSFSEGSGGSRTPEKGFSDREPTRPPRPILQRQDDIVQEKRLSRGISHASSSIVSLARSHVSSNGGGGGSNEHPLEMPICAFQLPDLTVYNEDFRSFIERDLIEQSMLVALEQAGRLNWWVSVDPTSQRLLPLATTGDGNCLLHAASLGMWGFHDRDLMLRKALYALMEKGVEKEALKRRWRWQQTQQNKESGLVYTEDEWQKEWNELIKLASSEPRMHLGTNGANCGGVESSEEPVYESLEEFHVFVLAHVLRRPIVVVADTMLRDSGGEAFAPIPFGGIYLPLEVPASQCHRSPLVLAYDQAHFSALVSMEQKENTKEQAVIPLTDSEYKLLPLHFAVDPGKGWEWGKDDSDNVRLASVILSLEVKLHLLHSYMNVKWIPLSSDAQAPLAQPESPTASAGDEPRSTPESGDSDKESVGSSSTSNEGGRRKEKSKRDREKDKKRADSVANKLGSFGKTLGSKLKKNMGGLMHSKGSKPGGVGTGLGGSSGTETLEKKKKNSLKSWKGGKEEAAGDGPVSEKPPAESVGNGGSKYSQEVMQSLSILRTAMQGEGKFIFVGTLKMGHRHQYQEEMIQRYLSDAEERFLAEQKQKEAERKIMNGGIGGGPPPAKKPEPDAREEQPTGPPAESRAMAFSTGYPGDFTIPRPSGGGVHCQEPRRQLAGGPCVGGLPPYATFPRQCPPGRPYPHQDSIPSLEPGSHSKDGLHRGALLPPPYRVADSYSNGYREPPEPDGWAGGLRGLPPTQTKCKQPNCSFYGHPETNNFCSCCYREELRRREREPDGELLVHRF
In short: as §1

[3] = biological target: PRPF8 (UniProt Q6P2Q9)
In short: as §1

[4] = biological target: T3, PSMD7 (UniProt P51665)
T3 sequence (whole entry): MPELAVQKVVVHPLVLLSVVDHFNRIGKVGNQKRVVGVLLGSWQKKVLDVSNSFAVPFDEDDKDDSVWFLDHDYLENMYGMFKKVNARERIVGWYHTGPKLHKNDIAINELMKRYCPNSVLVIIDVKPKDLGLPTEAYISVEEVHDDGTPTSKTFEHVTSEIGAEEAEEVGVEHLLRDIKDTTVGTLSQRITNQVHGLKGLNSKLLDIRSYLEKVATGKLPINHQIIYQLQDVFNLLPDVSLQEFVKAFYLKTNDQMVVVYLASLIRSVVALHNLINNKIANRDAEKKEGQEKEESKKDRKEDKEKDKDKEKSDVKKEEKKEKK
In short: as §1

[5] = biological target: UCHL1 (UniProt P09936)
Chain of UCHL1 (P09936 whole entry, looked up): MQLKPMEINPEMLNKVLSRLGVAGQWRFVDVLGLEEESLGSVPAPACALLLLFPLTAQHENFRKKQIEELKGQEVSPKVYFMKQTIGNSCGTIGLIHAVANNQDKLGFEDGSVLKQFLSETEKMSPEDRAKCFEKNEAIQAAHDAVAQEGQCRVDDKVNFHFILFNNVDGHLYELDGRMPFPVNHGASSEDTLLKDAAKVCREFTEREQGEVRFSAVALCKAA
In short: as §1

[6] = biological target: T4, UCHL3 (UniProt P15374)
T4 sequence (whole entry): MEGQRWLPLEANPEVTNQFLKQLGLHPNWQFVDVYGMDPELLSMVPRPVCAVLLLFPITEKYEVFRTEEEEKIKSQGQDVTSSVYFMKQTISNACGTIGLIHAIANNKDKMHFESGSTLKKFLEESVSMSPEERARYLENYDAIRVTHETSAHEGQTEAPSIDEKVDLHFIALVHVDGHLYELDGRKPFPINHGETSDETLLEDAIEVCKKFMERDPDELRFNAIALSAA
In short: as §1

[7] = biological target: T5, UCHL5 (UniProt Q9Y5K5)
T5 sequence (whole entry): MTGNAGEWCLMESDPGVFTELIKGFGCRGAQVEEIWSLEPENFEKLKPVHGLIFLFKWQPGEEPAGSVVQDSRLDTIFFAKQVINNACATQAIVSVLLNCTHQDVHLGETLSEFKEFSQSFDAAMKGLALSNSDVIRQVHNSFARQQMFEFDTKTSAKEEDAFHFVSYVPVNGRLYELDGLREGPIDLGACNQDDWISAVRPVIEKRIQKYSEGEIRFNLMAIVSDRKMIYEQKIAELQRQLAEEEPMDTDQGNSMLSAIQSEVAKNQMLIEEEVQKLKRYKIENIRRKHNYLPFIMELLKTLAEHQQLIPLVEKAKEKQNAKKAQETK
In short: as §1

[8] = biological target: USP10 (UniProt Q14694)
Chain of USP10 (Q14694 whole entry): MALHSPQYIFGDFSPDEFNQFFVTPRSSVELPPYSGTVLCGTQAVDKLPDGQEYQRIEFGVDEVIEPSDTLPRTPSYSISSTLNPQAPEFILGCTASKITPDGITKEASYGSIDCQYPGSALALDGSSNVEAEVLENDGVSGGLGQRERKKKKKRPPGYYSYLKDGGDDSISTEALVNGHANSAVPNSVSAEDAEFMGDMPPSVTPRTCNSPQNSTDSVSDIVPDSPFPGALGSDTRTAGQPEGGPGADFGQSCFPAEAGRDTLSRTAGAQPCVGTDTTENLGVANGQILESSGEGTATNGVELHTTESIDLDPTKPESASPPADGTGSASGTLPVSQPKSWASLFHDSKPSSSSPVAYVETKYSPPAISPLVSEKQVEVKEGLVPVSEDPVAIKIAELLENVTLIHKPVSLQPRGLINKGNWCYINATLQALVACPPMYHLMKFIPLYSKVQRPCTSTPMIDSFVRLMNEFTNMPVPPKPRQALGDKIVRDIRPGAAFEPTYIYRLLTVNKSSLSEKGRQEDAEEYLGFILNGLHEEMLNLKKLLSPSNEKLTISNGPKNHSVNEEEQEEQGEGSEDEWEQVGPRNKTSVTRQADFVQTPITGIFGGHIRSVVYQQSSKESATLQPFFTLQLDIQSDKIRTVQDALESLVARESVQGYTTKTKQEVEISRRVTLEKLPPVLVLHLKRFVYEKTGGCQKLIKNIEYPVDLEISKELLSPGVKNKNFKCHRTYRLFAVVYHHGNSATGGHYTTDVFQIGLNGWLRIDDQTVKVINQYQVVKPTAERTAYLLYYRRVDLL
In short: as §1

[9] = biological target: T6, USP15 (UniProt Q9Y4E8)
T6 sequence (whole entry): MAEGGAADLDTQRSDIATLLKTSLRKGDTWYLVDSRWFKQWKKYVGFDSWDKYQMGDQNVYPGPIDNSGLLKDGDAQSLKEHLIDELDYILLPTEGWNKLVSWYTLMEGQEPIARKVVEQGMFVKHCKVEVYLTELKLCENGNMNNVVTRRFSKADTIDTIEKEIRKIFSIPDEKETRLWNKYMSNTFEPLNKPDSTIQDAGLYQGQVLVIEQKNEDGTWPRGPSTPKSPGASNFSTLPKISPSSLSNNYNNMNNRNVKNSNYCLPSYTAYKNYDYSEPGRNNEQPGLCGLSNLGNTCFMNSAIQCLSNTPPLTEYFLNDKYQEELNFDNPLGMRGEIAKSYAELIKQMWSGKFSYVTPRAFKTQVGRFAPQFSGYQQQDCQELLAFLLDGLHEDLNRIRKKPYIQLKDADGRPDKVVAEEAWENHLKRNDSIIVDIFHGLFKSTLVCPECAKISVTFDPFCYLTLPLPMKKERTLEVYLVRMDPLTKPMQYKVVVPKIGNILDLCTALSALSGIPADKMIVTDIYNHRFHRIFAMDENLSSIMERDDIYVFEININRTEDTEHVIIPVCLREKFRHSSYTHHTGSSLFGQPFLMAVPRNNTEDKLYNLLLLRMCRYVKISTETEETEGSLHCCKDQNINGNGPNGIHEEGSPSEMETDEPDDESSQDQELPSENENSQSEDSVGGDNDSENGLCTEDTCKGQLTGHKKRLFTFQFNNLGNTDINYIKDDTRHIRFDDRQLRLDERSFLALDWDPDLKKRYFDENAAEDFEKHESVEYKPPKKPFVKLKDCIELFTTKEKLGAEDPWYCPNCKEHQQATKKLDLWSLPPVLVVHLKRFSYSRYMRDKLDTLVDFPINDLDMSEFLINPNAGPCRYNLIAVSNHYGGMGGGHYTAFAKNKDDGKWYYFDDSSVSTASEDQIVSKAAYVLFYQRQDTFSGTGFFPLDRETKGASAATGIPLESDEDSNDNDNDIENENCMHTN
In short: as §1

[10] = biological target: USP16 (UniProt Q9Y5T5)
Chain of USP16 (Q9Y5T5 whole entry, looked up): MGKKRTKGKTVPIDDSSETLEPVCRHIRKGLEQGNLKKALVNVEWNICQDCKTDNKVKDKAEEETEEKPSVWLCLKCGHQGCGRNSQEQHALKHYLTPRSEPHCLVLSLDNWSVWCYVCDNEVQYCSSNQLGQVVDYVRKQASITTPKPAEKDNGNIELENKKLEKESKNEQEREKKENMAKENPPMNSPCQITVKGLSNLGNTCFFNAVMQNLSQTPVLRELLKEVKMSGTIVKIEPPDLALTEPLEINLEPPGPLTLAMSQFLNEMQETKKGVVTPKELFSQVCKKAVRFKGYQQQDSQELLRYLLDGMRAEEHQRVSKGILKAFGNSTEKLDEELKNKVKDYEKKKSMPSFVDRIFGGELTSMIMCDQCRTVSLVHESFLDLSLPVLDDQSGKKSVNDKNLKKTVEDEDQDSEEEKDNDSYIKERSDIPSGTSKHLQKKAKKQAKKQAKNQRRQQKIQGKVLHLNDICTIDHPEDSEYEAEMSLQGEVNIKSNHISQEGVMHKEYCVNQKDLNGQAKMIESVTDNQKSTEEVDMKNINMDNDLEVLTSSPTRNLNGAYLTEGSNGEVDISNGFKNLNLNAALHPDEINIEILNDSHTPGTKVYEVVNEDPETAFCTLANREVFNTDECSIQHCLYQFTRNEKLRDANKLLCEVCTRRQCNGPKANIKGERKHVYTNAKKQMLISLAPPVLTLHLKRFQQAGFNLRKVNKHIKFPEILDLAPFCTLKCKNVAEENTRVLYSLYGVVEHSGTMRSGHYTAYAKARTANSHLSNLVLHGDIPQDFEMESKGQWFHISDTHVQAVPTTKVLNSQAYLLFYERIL
In short: as §1

Measured: log2 ratio of Biotin-Ahx-Ub-VS probe labelling

Cc1cccnc1NC(=O)C1CCN(C(=O)CCl)CC1.Cl
active: [5] -1.33
inactive: [1] -0.127 | [2] -0.284 | [3] -0.0508 | [4] -0.189 | [6] 0.088 | [7] -0.328 | [8] -0.146 | [9] -0.24 | [10] 0.018
